Compound activity deposited in PubChem BioAssay by National Center for Advancing Translational Sciences (NCATS).
HCMV antiviral – qHTS Assay for inhibitors of the human cytomegalovirus (HCMV). HFF cells, HCMV-luciferase reporter, 72 h; stronger effect = lower value. activity change, negative = inhibition, % at 57.5 µM. hit rate 4.5% among 410,000. AID 1259415, 2018; in the data active = activity change below about -60%; inconclusive = no clear call, values can overlap the other calls; inactive = above about -39%
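Compounds were evaluated in HFFs infected with an HCMV luciferase reporter virus (MOI 1 PFU/cell). Luciferase in lysates collected 72 h post infection served as the replication measure.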
Pf growth 96h – Primary qHTS for delayed death inhibitors of the malarial parasite plastid, 96 hour incubation | P. falciparum luciferase reporter growth, 96 h | Potency, µM (titrated, usually from 28.7 µM), for inactives: top-dose activity change, negative = inhibition, hits mostly inhibitors | hit rate 6.9% among 320,000; also: potency is read from the fitted curve at half-maximal effect
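Delayed-death screen, second-generation endpoint: infected erythrocytes, 2% hematocrit, 0.05% parasitemia final; 96 hours at 37 C, 5% CO2; luciferase detection reagent; luminescence decrease equals reduced growth.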
Pf growth 48h – Primary qHTS for delayed death inhibitors of the malarial parasite plastid, 48 hour incubation | P. falciparum luciferase growth in erythrocytes, 48 h | Potency, µM (titrated, usually from 28.7 µM), inactives show at the top dose activity change, negative = inhibition, most hits filed as inhibitors | hit rate 5.9% among 310,000; also: potency is read from the fitted curve at half-maximal effect
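Read-out is firefly luciferase luminescence from an integrated reporter in P. falciparum, so falling signal marks reduced parasite growth. Infected erythrocytes were at 2% hematocrit and 0.1% parasitemia (final) in Albumax-supplemented RPMI 1640.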
Sm TGR block – qHTS Assay for the Inhibitors of Schistosoma Mansoni Peroxiredoxins | Schistosoma mansoni thioredoxin glutathione reductase (TGR), Q962Y6 | Potency, µM (highest dose often 114 µM), for inactives: top-dose activity change, negative = inhibition, hits mostly inhibitors | purified TGR, DTNB reduction, TNB absorbance 405 nm | hit rate 3% among 360,000; also: potency is read from the fitted curve at half-maximal effect; nearly all actives have a fitted effect of over 60% in size
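First, TGR (20 nM dispensed) and NADPH were mixed with compound. Second, a 15 min room-temperature incubation followed. Third, further NADPH and then DTNB were added to start the reaction. Finally, TNB absorbance was monitored kinetically.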
FBPA Giardia inh – qHTS Assay for Inhibitors of Fructose-1,6-bisphosphate Aldolase from Giardia Lamblia. A8B2U2. hit rate 0.71% among 290,000. purified Giardia FBPA. Potency, µM (titrated, usually from 59.6 µM), inactives show top-dose activity, negative = inhibition, actives largely listed as inhibitors. AID 2451, 2010; also: potency is read from the fitted curve at half-maximal effect; nearly all actives have a fitted effect of over 55% in size
Target sequence (A8B2U2 whole entry, looked up): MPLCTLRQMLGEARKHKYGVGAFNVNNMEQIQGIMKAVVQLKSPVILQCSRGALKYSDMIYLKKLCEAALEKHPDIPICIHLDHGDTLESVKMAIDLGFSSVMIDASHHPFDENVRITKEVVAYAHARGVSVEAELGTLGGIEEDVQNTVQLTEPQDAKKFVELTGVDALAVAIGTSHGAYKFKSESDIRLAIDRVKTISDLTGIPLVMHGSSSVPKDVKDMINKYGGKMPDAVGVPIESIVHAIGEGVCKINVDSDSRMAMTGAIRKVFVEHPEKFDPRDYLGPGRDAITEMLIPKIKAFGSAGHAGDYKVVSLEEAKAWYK
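Giardia FBPA (40 nM reagent) was preincubated 10 min at RT with compound (up to 57.5 uM final), then substrate plus GAPDH/TPI/NAD/arsenate coupling system with diaphorase/resazurin was added; resorufin fluorescence (525/598 nm) was read after 20 min.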
Numbers without * were called inactive; ? = inconclusive; / = no result given; [ ] = another dose, or the depositor's remark. An excerpt weighted towards active compounds, which were near 14% of everything screened. Unless noted, calls follow the shape of the dose curve; as a rule, active = well fitted curve in the direction sought with a large enough effect; inconclusive = small, poorly fitted or top-dose-only effect, or another doubt; inactive = no such curve, though single readings can be large; an effect the other way counts as inactive or inconclusive. % is scaled to controls: 0 for no effect and ±100 for the full control effect.

SMILES | HCMV antiviral | Pf growth 96h | Pf growth 48h | Sm TGR block | FBPA Giardia inh
O=[N+]([O-])c1ccc(S(=O)(=O)N/N=C/c2ccco2)cc1 | 19 | -5% | 5% | -15% | 1%
CCOC(=O)/C(C#N)=C/Nc1ccccc1OC(F)(F)F | -24 | 44% | -2% | 21% | 0%
O=C(N/N=C/c1cccnc1)c1ccc(CN2c3cccc4cccc(c34)S2(=O)=O)cc1 | 0 | ? | 14% | -6% | -1%
COCC#Cc1ccc(C2NC(C(=O)O)CCC2C)cc1 (stereo not drawn) | / | / | / | / | 1%[12.9 µM]
COc1ccc(OCC(=O)Nc2c(C(=O)N3CCN(C)CC3)oc3ccccc23)cc1 | -21 | 9.3µM* | -9% | -9% | /
CC(C)[C@H](NC(=O)[C@@H]1CSC2c3ccccc3C(=O)N21)C(=O)NCc1ccco1 (stereo partly drawn) | -20 | 8% | -10% | 45µM* | -7%
CCOC(=O)c1ccc(N2C(=O)c3n[nH]c(-c4ccco4)c3C2c2ccc(C(=O)OC)cc2)cc1 (stereo not drawn) | -80* | / | / | -23% | /
Cc1ccc(F)c(S(=O)(=O)NC(=O)C2(C)CCN2C(=O)c2ccc(C3CCCCC3)cc2)c1 (stereo not drawn) | -25 | / | / | / | /
COc1cc(C(=O)NC(=S)Nc2ccc(Cl)c(C(=O)O)c2)cc(OC)c1OC | 19 | ? | 33% | 40µM* | 0%
O=[N+]([O-])c1ccc(Cl)c(S(=O)(=O)/N=C(/c2ccccc2)N2CCOCC2)c1 | -105* | 53% | 10% | 0% | 4%
O=C(O)CCC(NS(=O)(=O)c1ccc(-c2ccccc2)cc1)C(=O)O (stereo not drawn) | 23 | ? | / | -21% | 20%
COc1ccc(-c2nc3n(n2)C(=O)CC(c2ccco2)S3)cc1 (stereo not drawn) | / | 16% | 1% | 18µM* | -7%
CCOc1ccc(NC(=O)Cn2cc(C(=O)c3ccc(C)c(C)c3)c(=O)c3cc4c(cc32)OCCO4)cc1 | 4 | / | / | -8% | /
O=C(NC1(C(F)(F)F)C(=O)Nc2c1c(=O)[nH]c(=O)n2-c1ccc(Cl)cc1)c1ccccc1F (stereo not drawn) | 13 | / | / | 6% | /
NNc1ncnc2scc(-c3ccc(Cl)cc3)c12 | -99* | ? | ? | 0% | -10%
C=CCOC(=O)N[C@@H](c1cccs1)C(C(C)=O)C(C)=O | / | / | / | / | 3%
CCOc1cc2[nH]c(=O)n(CCCCCC(=O)NC3CCCC3)c(=O)c2cc1OCC | 51 | 10µM* | ? | -23% | /
O=C(Nc1ccc(-n2nncc2-c2ccco2)cc1)c1cc2ccccc2oc1=O | / | 12µM* | 3% | -3% | 1%
COc1cc(/C=N/NC(=O)c2ccc(COc3cc(C)ccc3C(C)C)cc2)cc(OC)c1O | -88* | ? | ? | -7% | -1%
CCCCCNc1nc(NCCCO)c(C#N)c2c1CN(C)CC2 | -35 | 12µM* | / | -9% | -21%
COc1ccc(OCCN2CCC(C(=O)NC(c3ccc(F)cc3)c3ncccc3C)CC2)cc1 (stereo not drawn) | 2 | / | / | / | /
COc1ccccc1NC(=O)Nc1ccnn1C1CCN(C(=O)C2CCOC2)CC1 (stereo not drawn) | 5 | / | / | / | /
COc1ccc(S(=O)(=O)N2CCN(Cc3cc(OC)c(O)c(OC)c3)CC2)cc1 | 66 | 0% | -12% | 3.5µM* | ?
CCc1ccc(NS(=O)(=O)c2c(C)nc3sc(CC)nn3c2=O)cc1 | 13 | -19% | ? | -1% | -6%
O=C1NC(c2ccc(Cl)c([N+](=O)[O-])c2)Nc2ccccc21 (stereo not drawn) | -36 | ? | ? | 10% | -1%
SMILES | HCMV antiviral | Pf growth 96h | Pf growth 48h | Sm TGR block | FBPA Giardia inh
CCC(=O)O[C@@H]1[C@H](C)O[C@H](O[C@H]2[C@@H](N(C)C)[C@H](O)[C@@H](O[C@@H]3[C@@H](CC=O)C[C@@H](C)[C@@H](O)/C=C\C=C/C[C@@H](C)OC(=O)C[C@@H](OC(=O)CC)[C@H]3OC)O[C@H]2C)C[C@]1(C)O | / | 1.3µM* | ? | / | 1%[21.7 µM]
CCN1CCc2c(OCC(=O)Nc3ccc4c(c3)OCCO4)cccc2C1=O | / | 6.6µM* | -40%[1.15 µM] | 3% | -8%
Cc1ccc(Oc2c(C(N)=O)cc([N+](=O)[O-])cc2[N+](=O)[O-])cc1 | 19 | ? | -4% | 11µM* | -1%
CC1O[C@@H](O[C@H]2C(Oc3cc(O)c4c(=O)cc(-c5ccc(O)cc5)oc4c3)OC(CO)C(O)C2O)C(O)C(O)C1O (stereo partly drawn) | / | / | / | / | -13%
O=C1C(=Cc2cccc(F)c2)Cc2ccccc21 | -10 | / | / | / | /
C=CCn1c(C)nnc1SCC(=O)Nc1nccs1 | -30 | 3% | ? | 6% | ?
O=C1OCCOC2CCCc3oc(C4=CCCCC4)c1c32 (stereo not drawn) | -8 | / | / | / | /
